Source: PubChem BioAssay (NCI)
About 83,000 compounds went through this panel and 20% of them were active in at least one assay; those are over-represented in the sample as a whole.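 Cells were grown in 96-well plates and exposed to the test compound at a single concentration for 48 hours; results are reported as percent growth, with values below 10 considered active.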 Values without a mark were called inactive. The source made the active and inactive calls.

Test system: SR leukemia
Assay: NCI-60 one-dose screen, 48 h (100 = growth as untreated, 0 = no growth, -100 = all killed)
Conditions: 10 µM unless noted
Protocol: Growth inhibition of the SR human tumor cell line is measured as a screen for anti-cancer activity. Cells are grown in 96 well plates and exposed to the test compound for 48 hours. Compounds are tested at a single concentration, which is 10^-5 M for most compounds. The reported endpoint is percent growth (GI% or GIPRCNT), where numbers from 0 - 100% represent growth inhibition, and numbers from -100% - 0 represent cell death. For example, a value of 40 represents 60% growth inhibition. A value of 0 means no net growth occurred over the course of the experiment. A value of -40 indicates 40% of cells at the beginning of the experiment died by the end of the experiment. A value of -100 means all cells are dead at the end of the experiment.
NCI-60 Human Tumor Cell Lines Screen was performed using the standard one-dose NCI protocol, which is described in more detail at https://dtp.cancer.gov/discovery_development/nci-60/default.htm.
Compounds with GIPRCNT values below 10 were considered active. Activity score was based on GIPRCNT using the following formula: […]
Score is 0 for GIPRCNT values of 100 or above, 50 for GIPRCNT values of 0, and 100 for GIPRCNT values of -100.

Structure (SMILES)	growth
O=C(CCC(=O)N/N=C/c1ccccc1O)N/N=C/c1ccccc1O	27%
COc1ccc(-c2nnc(-c3ccc4c(c3)nc(-c3ccncc3)n4C3CCCCC3)o2)cc1	46.6%
COc1cccc(CNc2ncnc3c2ncn3C2OC(CO)C(O)C2O)c1O (stereo not given)	-9.69% (active)
O=C(Cn1c(=O)sc2ccccc21)NNS(=O)(=O)c1ccccc1[N+](=O)[O-]	96%
Cc1c(-c2nc3ccc(F)cc3c(=O)[nH]2)c2ccccc2n1C	11.3%
CCOC(=O)Cn1c(O)c(N=Nc2ccc(S(N)(=O)=O)cc2)c2cc(Br)ccc21	75.3%
O=S(=O)(Nc1ccccc1)c1ccc(C2CC3(Cl)C(Cl)=C(Cl)C2(Cl)C3(Cl)Cl)cc1 (stereo not given)	18.8%
O=C(CCc1nnc(Cn2cnc3nc[nH]c3c2=O)o1)c1nc2ncccc2[nH]1	100%
CS(=O)(=O)c1cccc(-c2c(-c3cccc(OS(N)(=O)=O)c3)nc3sccn23)c1	85.1%
O=[N+]([O-])c1ccc(N/N=C(/C(=N/Nc2ccc([N+](=O)[O-])cc2)c2ccccc2)c2ccccc2)cc1	65.8%
COc1cc(-c2cc(-c3cccs3)c(C#N)c(N3CCOCC3)n2)cc(OC)c1OC	-1.19% (active)
CCSc1nc(NC)c2cc(-c3ccc(C(F)(F)F)cc3)ccc2n1	94%
O=C(O)c1[nH]c(=O)[nH]c(=O)c1[N+](=O)[O-]	70.9%
CCCCCCNC(=O)Oc1ccc(/C(=C(/C)Cc2ccc(OC)cc2)c2ccc(OCCCN(C)C)cc2)cc1	-53.3% (active)
O=C(Nn1c2c(sc1=NCc1ccccc1)C(=O)c1ccccc1C2=O)c1cc2ccc1CCc1ccc(cc1)CC2	48.3%
CC(C)=CCC[C@](C)(O)[C@H]1CC[C@]2(C)[C@@H]1CC[C@@H]1[C@@]3(C)Cc4nccnc4C(C)(C)[C@@H]3CC[C@]12C	43.7%
N#Cc1c(-c2ccc(Cl)cc2)nc(NN=Cc2cccc(O)c2)nc1N1CCOCC1	4.7% (active)
Cc1ccc(S(=O)(=O)N2CCCC2CO)cc1 (stereo not given)	112%
COC(=O)c1cc(-c2ccc(OC)cc2)[nH]c1N/N=C/c1c(Cl)cccc1Cl	-16.4% (active)
CCN(CC)c1nc(SCc2ccccc2Cl)ncc1C	95.6%

Structure (SMILES)	growth
O=C1c2cccnc2C(=O)c2c1c(C(=O)NCCCN1CCCCC1)c1ccccn21	-15.3% (active)
CCN(CC)CCOc1ccc(-c2c(-c3ccccc3)c(=O)oc3ccccc23)cc1	93.6%
CCCCCCCCn1ccc2cc(NC(=O)CN3CCN(c4nc(C)cc(Cl)n4)CC3)ccc21	23.5%
COc1ccc(C(=O)Nc2ncc(Cc3ccc(F)cc3)s2)cc1	11.1%
Cc1cc2c([nH]1)CSc1cc(S(=O)(=O)c3ccccc3)c(=O)[nH]c1-2	12.8% [100 µM]
COc1ccc2cc(-c3ccc(NC(C)=O)c(=O)o3)ccc2c1	88.2%
COc1ccc(C2=Nc3c/c(=C\c4c(O)[nH]c5ccc(Cl)cc45)ccc3=N2)cc1	2.44% (active)
Nc1c(C(=O)Nc2ccncc2)sc2nc3c(cc12)CCCCCC3	20.8%
C=C(C)[C@@H]1CC[C@]2(C)[C@H](CC=C3[C@@H]4[C@H](C)[C@@H](C)CC[C@]4(CO)CC[C@]32C)[C@@]1(C)CCCN	-35.4% (active)
c1cc2[nH]ncc2cc1-c1nc2ccc3[nH]ncc3c2c2c1CCCC2	-13.7% (active)
Clc1ccc2c(c1)N(c1ncnc3ccc(-c4cnc5[nH]ncc5c4)cc13)CC2	24.3%
CS(=O)(=O)C1=CN(CCO)C(=O)N2CCCN=C12	115%
N#CC1CCc2c(c(-c3cn[nH]c3C(F)(F)F)nc3c(F)cc4[nH]ncc4c23)C1 (stereo not given)	14.5%
CCCC(O)Cn1ncc(C(=O)OCC)c1NC(=O)NCc1ccccc1F (stereo not given)	93.5%
O=[N+]([O-])/C(=C/C=C/c1ccccc1)c1ccccc1	26.5%
COc1cc(CNS(=O)(=O)c2ccc(C)cc2)ccc1OCc1cn(-c2ccc(Br)cc2)nn1	100%
Cc1ccc(-c2nn(-c3ccccc3)cc2C=C2C(=O)ON=C2C(C)C)cc1	-23.5% (active)
c1cnc2[nH]cc(-c3csc(-c4cn(CCCN5CCOCC5)c5ccccc45)n3)c2c1	2.93% (active)
CC(=O)[C@@H]1CCC=C2CC[C@]3(C)[C@@H](CC[C@@H]4[C@@]5(C)CCCNC(C)(C)[C@@H]5CC[C@]43C)[C@H]21	-45.2% (active)
Cc1ccc(-c2nc3nc(-c4ccc(F)cc4)nc(N4CCNCC4)c3o2)cc1	-29.5% (active)
